{"source": "PubChem BioAssay AID652015", "about": "(National Center for Advancing Translational Sciences (NCATS), 2013)", "target": "Coelenterazine h 2-monooxygenase (Renilla reniformis) (UniProt P27652)", "sequence (P27652 whole entry, looked up)": "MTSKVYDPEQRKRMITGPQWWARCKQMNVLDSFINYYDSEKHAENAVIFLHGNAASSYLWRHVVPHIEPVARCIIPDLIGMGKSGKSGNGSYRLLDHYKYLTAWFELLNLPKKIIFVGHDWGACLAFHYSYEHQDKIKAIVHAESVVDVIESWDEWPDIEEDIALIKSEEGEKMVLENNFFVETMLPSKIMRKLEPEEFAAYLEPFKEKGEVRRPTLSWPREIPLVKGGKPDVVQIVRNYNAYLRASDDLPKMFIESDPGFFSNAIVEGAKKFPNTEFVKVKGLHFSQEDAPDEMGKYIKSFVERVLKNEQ", "test": "qHTS Assay for Inhibitors of Sea Pansy Luciferase from the GSK Published Protein Kinase Inhibitor Set", "text": "FLuc (firefly luciferase) is the prototypical bioluminescent reporter gene from Photinus pyralis.[1] The enzyme catalyzes the oxidation luciferin via luciferin-AMP to produce light. FLuc is used in cell-based reporter gene-based assays for screening small molecule chemical libraries. However, small molecule luciferase inhibitors present in most large chemical libraries are often enriched in the output of high throughput screens using this reporter sometimes complicating interpretation and candidate selection.\nRLuc is a bioluminescent reporter gene luciferase from Renilla reniformis, also known as the sea pansy. RLuc uses the luciferin substrate coelenterazine. […]\nThree microliters containing renilla luciferase substrate in buffer (final concentrations: 50mM Tris acetate, pH 7.5, 100uM NaCl, 0.01% Tween-20, 0.05% BSA, 5uM coelenterazine h) are dispensed into each well of a Greiner white, solid-bottom 1536-well format plate using a flying reagent dispenser (FRD). These assay plates were then treated with 23nL of compound or DMSO using a Kalypsys pin tool, which allows for delivery of a 7-point interplate titration of each compound to the assay plate (quantitative HTS), with final compound concentrations ranging from approximately 60uM to 300pM. […] Luciferase activity was then measured using an Envision plate reader (PerkinElmer), with an average incubation time of 2 min.", "note": "Results filed as inconclusive are left out. Activity calls are given as the source filed them. Calls follow the shape of the dose curve; as a rule, active = well fitted inhibition curve with a large enough effect; inconclusive = small, poorly fitted or top-dose-only effect; inactive = no such curve, though single readings can be large or run the other way."}
{"smiles": "CNC(=O)Oc1cc(C)c(C=Cc2cncc(C(=O)NC)c2)c(C)c1", "values": [{"measurement": "outcome", "value": "inactive"}]}
